Test results reported in PubChem BioAssay.
A number with no mark means an inactive call. For some of these results: Results with a measured potency or affinity are listed apart. Calls of active or inactive are those of the source. Unless noted, the rule behind the calls is not given here.

Columns and labels:
[1] = antimalarial activity against Dd2 strain (AID 2302;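 active = growth inhibition above 50% at the single 2 µM test dose, taken to imply half-maximal potency below 2 µM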;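 note: 0% = DMSO untreated growth and 100% = chloroquine plus artemisinin killed control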); conditions: P. falciparum Dd2 in RBCs, LDH growth readout, 72 h; at 2 µM; active compounds read high
[2] = human hepatoma cell viability loss – ATP luminescence, cytotoxicity control for P. falciparum antimalarial project, primary screen (AID 2303;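 active = inhibition above 50%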;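 note: 0% = DMSO wells and 100% = digitonin-killed cells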); conditions: HepG2 viability, 24-48 h, at 10 µM, active compounds read high
[3] = target: L-lactate dehydrogenase (Plasmodium falciparum (isolate CDC / Honduras)) (UniProt Q27743); experiment: PfLDH activity inhibition – cell lysate, 3D7 strain, counter-screen for P. falciparum growth inhibition project (AID 2304);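 note: 0% = vehicle and 100% = reference inhibitor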; conditions: P. falciparum 3D7 crude extract, LDH APAD/NBT absorbance; at 2 µM; active compounds read high
[4] = inhibition of 3D7 malaria parasite growth – strain 3D7 (AID 2306);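 note: 0% = DMSO wells and 100% = chloroquine plus artemisinin control wells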; conditions: P. falciparum 3D7 erythrocytic growth, LDH absorbance, 72 h; at 2 µM; active compounds read high
[5] = target: Calcium-dependent protein kinase 1 (Plasmodium falciparum (isolate 3D7)) (UniProt P62344); experiment: PfCDPK1 kinase inhibitors, biochemical, TCAMS library (AID 1159585; cut-off not given, nearly all actives have IC50 up to about 0.98 µM;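 note: inhibitors leave more ATP so luminescence rises with inhibition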); conditions: recombinant PfCDPK1, Kinase-Glo ATP depletion luminescence
[6] = target: Plasmodium falciparum protein kinase 6 (PK6, PF3D7_1337100) (UniProt Q8IDW1); experiment: PfPK6 kinase inhibitors, biochemical, TCAMS library (AID 1159586); conditions: recombinant PfPK6, Kinase-Glo ATP depletion luminescence
[7] = target: Protein kinase 7 (PK7), Plasmodium falciparum 3D7 (PF3D7_0213400) (UniProt Q7YTF7); experiment: inhibition of Plasmodium PK7 catalytic activity – biochemical, TCAMS antimalarial set, Kinase-Glo luminescence (AID 1159587); conditions: recombinant PfPK7, Kinase-Glo ATP depletion luminescence
[8] = target: Calcium-dependent protein kinase 4 (Plasmodium falciparum (isolate 3D7)) (UniProt Q8IBS5); experiment: PfCDPK4 kinase inhibitors, biochemical, TCAMS library (AID 1159588; cut-off not given, nearly all actives have IC50 up to about 0.91 µM); conditions: recombinant PfCDPK4, Kinase-Glo ATP depletion luminescence
Sequence of Calcium-dependent protein kinase 4 (Plasmodium falciparum (isolate 3D7)) (Q8IBS5 whole entry, looked up): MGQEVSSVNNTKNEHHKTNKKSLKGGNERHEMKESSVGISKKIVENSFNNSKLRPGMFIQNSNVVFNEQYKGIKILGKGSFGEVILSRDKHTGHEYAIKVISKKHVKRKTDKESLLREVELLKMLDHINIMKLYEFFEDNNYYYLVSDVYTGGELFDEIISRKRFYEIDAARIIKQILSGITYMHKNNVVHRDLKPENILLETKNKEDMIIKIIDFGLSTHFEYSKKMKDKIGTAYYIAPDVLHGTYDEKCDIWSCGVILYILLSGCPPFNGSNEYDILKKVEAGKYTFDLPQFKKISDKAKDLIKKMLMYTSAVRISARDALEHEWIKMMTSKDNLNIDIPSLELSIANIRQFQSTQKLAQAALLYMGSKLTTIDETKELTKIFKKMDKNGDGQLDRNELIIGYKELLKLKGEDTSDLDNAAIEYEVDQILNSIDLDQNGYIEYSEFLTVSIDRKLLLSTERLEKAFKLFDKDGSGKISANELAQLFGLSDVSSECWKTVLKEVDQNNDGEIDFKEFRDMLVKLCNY

Sequence of Calcium-dependent protein kinase 1 (Plasmodium falciparum (isolate 3D7)) (P62344 whole entry, looked up): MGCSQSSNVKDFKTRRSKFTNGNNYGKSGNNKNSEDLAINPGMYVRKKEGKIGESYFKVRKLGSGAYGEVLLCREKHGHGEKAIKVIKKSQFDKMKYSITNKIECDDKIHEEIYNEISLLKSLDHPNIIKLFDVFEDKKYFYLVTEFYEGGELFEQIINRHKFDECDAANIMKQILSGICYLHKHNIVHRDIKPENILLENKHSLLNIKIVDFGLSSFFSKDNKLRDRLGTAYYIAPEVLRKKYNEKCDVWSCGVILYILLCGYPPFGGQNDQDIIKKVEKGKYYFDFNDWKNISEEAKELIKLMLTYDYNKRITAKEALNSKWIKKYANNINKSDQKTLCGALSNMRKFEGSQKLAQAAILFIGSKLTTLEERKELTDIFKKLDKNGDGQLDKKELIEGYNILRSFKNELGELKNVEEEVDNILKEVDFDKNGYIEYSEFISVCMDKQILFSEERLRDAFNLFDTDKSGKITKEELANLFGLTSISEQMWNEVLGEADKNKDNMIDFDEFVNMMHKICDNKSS
Sequence of Plasmodium falciparum protein kinase 6 (PK6, PF3D7_1337100) (Q8IDW1 1-305): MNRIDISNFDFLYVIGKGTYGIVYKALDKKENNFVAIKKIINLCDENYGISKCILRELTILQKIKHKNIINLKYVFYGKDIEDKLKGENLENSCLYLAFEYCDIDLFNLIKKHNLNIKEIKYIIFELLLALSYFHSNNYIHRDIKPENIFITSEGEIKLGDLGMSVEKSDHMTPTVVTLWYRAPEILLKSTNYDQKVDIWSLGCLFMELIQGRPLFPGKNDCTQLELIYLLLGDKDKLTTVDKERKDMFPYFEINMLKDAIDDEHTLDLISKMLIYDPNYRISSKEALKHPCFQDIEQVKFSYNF
Sequence of L-lactate dehydrogenase (Plasmodium falciparum (isolate CDC / Honduras)) (Q27743 whole entry, looked up): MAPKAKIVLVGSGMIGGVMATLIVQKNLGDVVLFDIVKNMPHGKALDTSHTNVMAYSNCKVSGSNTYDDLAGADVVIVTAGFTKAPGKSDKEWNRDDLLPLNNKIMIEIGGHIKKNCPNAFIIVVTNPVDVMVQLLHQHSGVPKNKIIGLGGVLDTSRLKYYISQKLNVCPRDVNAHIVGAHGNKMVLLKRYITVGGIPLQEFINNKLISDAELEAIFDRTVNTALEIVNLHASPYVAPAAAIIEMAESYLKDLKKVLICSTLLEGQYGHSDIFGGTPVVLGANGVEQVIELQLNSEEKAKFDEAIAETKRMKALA
Sequence of Protein kinase 7 (PK7), Plasmodium falciparum 3D7 (PF3D7_0213400) (Q7YTF7 1-343): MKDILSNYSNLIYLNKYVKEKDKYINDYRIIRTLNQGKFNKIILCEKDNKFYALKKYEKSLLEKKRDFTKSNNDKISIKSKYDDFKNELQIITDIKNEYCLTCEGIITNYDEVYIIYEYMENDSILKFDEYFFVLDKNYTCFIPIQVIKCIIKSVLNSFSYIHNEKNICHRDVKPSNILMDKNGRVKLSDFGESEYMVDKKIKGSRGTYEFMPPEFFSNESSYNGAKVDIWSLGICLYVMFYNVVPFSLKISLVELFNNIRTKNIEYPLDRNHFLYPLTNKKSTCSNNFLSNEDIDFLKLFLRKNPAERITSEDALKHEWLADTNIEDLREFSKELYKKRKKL

Row | SMILES | growth inhibition [1] | inhibition [2] | inhibition [3] [%] | growth inhibition [4] | outcome [5] | outcome [6] | outcome [7] | outcome [8]
1 | COc1cccc(-c2[nH]c3ccccc3c2CN2CCC(c3c(C)cccc3C)CC2)c1 | 24% | 32% | 3 | 99% (active) | inactive | inactive | inactive | inactive
2 | c1ccc(CNCc2cccc(-c3ccc(-c4nc5ccccc5[nH]4)cc3)c2)cc1 | 39% | 10% | -5 | 97% (active) | inactive | inactive | inactive | inactive
3 | CN1CCN(Cc2nc(-c3ccc4c(Nc5ccc(Oc6ccccc6)cc5)ccnc4c3)cs2)CC1 | 99% (active) | 15% | 0 | 100% (active) | inactive | inactive | inactive | inactive
4 | CCN1CCN(C(=O)NC(C(=O)N2CCCC(COc3ccc(Cc4ccccc4)cc3)C2)c2cccs2)C(=O)C1=O (stereo not given) | 87% (active) | 12% | -6 | 95% (active) | inactive | inactive | inactive | inactive
5 | CCc1nonc1NC(=O)c1oc2c(C)c(C)ccc2c1C | 64% (active) | 1% | -3 | 89% (active) | inactive | inactive | inactive | inactive
6 | O=C(Nc1cccc(C(F)(F)F)c1)NC1CCN(c2ccnc3ccccc23)CC1 | 43% | 23% | -1 | 101% (active) | inactive | inactive | inactive | inactive
7 | COc1ccc(-c2ccc(CNC(=O)c3ccc(C#N)cc3)c(F)c2)cc1CN1CCCN(C)CC1 | 1% | 6% | -10 | 90% (active) | inactive | inactive | inactive | inactive
8 | Nc1ccc2nc(C=Cc3ccc(Cl)cc3)[nH]c2c1 | 83% (active) | 19% | 1 | 91% (active) | inactive | inactive | inactive | inactive
9 | O=C(N[C@@H](CC1CCCCC1)C(=O)NC1CCCc2ccccc21)c1ccc(O)c(-c2ccc(Cl)c(Cl)c2)c1 (stereo not given in full) | 99% (active) | 1% | -3 | 98% (active) | inactive | inactive | inactive | inactive
10 | N#Cc1ccc2[nH]cc(CN3CCC4(CC3)CN(CCNCc3ccccc3)C(=O)O4)c2c1 | 0% | -5% | -1 | 100% (active) | inactive | inactive | inactive | inactive
11 | CN1CCN(Cc2cccc(-c3ccc4c(Nc5ccc(Oc6cccnc6)cc5)ccnc4c3)c2)CC1 | 100% (active) | 15% | 0 | 100% (active) | inactive | inactive | inactive | inactive
12 | COc1ccc(OC)c(-c2cccc(-c3cccc(NC(=O)c4ccc([N+](=O)[O-])o4)c3)n2)c1 | 97% (active) | 75% (active) | -7 | 98% (active) | inactive | inactive | inactive | inactive
13 | Cc1cc(-c2ccc(NC(=O)N3CCc4cc(Cl)c(N5CCN(C)CC5)cc43)cc2)ccc1C#N | 83% (active) | 100% (active) | -2 | 101% (active) | inactive | inactive | inactive | inactive
14 | CC(=O)Nc1ccc(CN2CCc3ccc(NS(=O)(=O)c4cccc(OCc5ccc(Cl)cc5)c4)cc3CC2)s1 | 7% | 23% | -3 | 93% (active) | inactive | inactive | inactive | inactive
15 | COc1ccccc1CCNc1ncc(F)c(N[C@@H](Cc2ccccc2)C(=O)NCCc2ccccc2)n1 | 83% (active) | 7% | -2 | 90% (active) | inactive | inactive | inactive | inactive
16 | c1cc(-c2ccc(CNCCCn3ccnc3)cc2)cc(-c2nc3ccccc3[nH]2)c1 | 100% (active) | 17% | 5 | 101% (active) | inactive | inactive | inactive | inactive
17 | CCCCCCCCc1c(C)[nH]c(C)c(I)c1=O | 77% (active) | 5% | 4 | 91% (active) | inactive | inactive | inactive | inactive
18 | O=C(c1ccc(-c2ccc(-c3nc4ccc(F)cc4[nH]3)cc2)cc1)N1CCCCC1CN1CCC(O)C1 (stereo not given) | 100% (active) | 24% | -1 | 90% (active) | inactive | inactive | inactive | inactive
19 | Cc1c(-c2cccc(C(C)(C)NCCCN3CCCCC3)c2)cnc(N)c1C | 2% | 5% | -1 | 95% (active) | inactive | inactive | inactive | inactive
20 | COc1ccc2nccc([C@@H](O)CN3CCC(NC(=O)c4ccc(Cl)c(Cl)c4)CC3)c2c1 | 57% (active) | 21% | -5 | 96% (active) | inactive | inactive | inactive | inactive
